Data as given in the supplement of paper PMC11732987, “Enantioselective OTUD7B fragment discovery through chemoproteomics screening and high-throughput optimisation” (Communications Chemistry, 2025).
A number with no mark means an inactive call.

The compounds below were run against T1, OTUD4 (UniProt Q01804) (assay: log2 ratio of Biotin-Ahx-Ub-VS probe labelling (fragment/DMSO); higher = less target engagement (more negative = stronger competition), active = hit call of the paper (q ≤ 0.05, log2 ratio ≤ -1)). Conditions: compound concentration: 200 uM; treatment time: 3 h.
T1 sequence (whole entry): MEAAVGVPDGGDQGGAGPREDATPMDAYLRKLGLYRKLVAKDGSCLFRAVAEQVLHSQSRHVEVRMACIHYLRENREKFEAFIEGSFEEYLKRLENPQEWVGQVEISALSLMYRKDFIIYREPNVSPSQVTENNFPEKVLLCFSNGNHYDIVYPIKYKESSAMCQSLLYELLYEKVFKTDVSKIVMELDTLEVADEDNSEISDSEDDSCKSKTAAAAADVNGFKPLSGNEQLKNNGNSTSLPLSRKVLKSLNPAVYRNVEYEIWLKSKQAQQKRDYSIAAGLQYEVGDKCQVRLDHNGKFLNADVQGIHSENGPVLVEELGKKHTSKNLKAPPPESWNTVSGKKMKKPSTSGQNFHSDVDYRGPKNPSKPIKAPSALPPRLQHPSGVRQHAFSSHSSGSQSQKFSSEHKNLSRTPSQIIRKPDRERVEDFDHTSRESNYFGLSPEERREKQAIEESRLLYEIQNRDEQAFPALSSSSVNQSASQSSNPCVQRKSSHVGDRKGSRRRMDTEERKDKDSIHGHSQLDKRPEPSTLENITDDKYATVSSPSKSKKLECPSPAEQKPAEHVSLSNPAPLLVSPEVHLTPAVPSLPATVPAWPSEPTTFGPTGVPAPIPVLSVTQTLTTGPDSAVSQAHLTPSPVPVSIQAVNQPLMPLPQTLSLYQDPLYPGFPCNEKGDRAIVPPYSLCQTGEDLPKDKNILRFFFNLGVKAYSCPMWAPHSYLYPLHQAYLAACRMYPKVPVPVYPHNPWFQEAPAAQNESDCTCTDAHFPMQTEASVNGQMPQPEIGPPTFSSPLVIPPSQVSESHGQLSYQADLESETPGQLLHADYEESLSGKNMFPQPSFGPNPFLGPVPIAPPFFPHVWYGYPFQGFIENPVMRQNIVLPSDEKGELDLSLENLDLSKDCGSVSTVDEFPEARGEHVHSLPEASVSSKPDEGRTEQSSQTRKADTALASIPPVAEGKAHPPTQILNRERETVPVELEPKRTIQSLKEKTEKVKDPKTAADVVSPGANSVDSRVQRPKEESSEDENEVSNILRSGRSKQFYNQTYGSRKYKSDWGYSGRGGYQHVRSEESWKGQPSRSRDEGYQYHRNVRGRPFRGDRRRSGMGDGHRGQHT
Method in brief: (§1)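 The table lists average log2 ratios of fragment over vehicle, from an unpaired t-test on global-median-normalised Spectronaut label-free quantities. Proteins with ≥2 unique peptides were used. Samples were HEK293T lysate (495 µg) treated in triplicate with fragment at 200 µM or vehicle for 3 h, then with Biotin-Ahx-Ub-VS (0.5 µM final) for 1 h, with labelled DUBs NeutrAvidin-enriched and run by diaPASEF LC-MS/MS.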
`COc1cc(Cl)c(C)cc1NC(=O)CCl` was tested, and the “log2 ratio of Biotin-Ahx-Ub-VS probe labelling” value (“log2 ratio” for short) was -0.51. In the case of `Cl.O=C(CCl)N1CCN(Cc2ccccc2)CC1`, the “log2 ratio” value is reported as -0.316. With `Cc1nc(CN2CCN(C(=O)CCl)CC2)cs1` the “log2 ratio” value was -0.0355. For `O=C(CCl)Nc1cc(Cl)ccc1C(=O)O`, the “log2 ratio” value was 0.038. For `CN(C(=O)CCl)c1nc2ccccc2s1`, the “log2 ratio” value was -0.0109. In the case of `O=C(CCl)NCCc1cccc2ccccc12`, the “log2 ratio” value is reported as 0.0626. `CCCn1nccc1NC(=O)CCl` was tested, and the “log2 ratio” value was 0.00925. With `CNC(=O)C1CCN(C(=O)CCl)CC1` the “log2 ratio” value was 0.0041. For `O=C(CCl)N1CCOC(c2cccc(F)c2)C1` (stereo not given), the “log2 ratio” value was -0.803. `Cc1c(C#N)c(NC(=O)CCl)n(Cc2ccco2)c1C` was tested, and the “log2 ratio” value was -0.292. For `O=C(CCl)N1CCC(C(=O)N2CCCCCC2)CC1`, the “log2 ratio” value was -0.035. With `CN1C(=O)c2ccc(NC(=O)CCl)cc2C1=O` the “log2 ratio” value was -0.313. With `C[C@H]1CN(C(=O)CCl)CCN1C(=O)c1cnn(C)c1.Cl` the “log2 ratio” value was -0.236. With `CC1(NC(=O)CCl)CCS(=O)(=O)C1` (stereo not given) the “log2 ratio” value was -0.934. For `O=C(CCl)NCc1ccc(Cl)cc1`, the “log2 ratio” value was 0.0745. With `O=C(CCl)Nc1ccc(N2CCCC2=O)cc1` the “log2 ratio” value was 0.0281. For `Cc1ncsc1CCNC(=O)CCl`, the “log2 ratio” value was -0.271. With `Cc1cccc(C)c1NC(=O)CCl` the “log2 ratio” value was -0.228. In the case of `Cc1cccc(C(CNC(=O)CCl)N2CCOCC2)c1.Cl` (stereo not given), the “log2 ratio” value is reported as -0.199. For `Cc1cccc(NC(=O)CCl)c1C`, the “log2 ratio” value was -0.0599. In the case of `Cc1cc(C2CCCN2C(=O)CCl)nn1C.Cl` (stereo not given), the “log2 ratio” value is reported as -0.0857. With `O=C(CCl)N1CCCC2CCCCC21` (stereo not given) the “log2 ratio” value was -0.106. In the case of `Cc1cccc(N2CCC(NC(=O)CCl)C2=O)c1` (stereo not given), the “log2 ratio” value is reported as -0.412. For `CC(O)CC1CCN(C(=O)CCl)CC1` (stereo not given), the “log2 ratio” value was 0.0747. With `Cc1nc(CC2CCN(C(=O)CCl)CC2)no1` the “log2 ratio” value was -0.753. In the case of `CC1Cc2ccccc2N1C(=O)CCl` (stereo not given), the “log2 ratio” value is reported as -0.544. `O=C(CCl)Nc1cccc(C(=O)N2CCSCC2)c1` was tested, and the “log2 ratio” value was -0.0407. With `Cl.O=C(CCl)N1CCc2ncncc2C1` the “log2 ratio” value was -0.304. With `NC(=O)C(Cc1ccccc1)NC(=O)CCl` (stereo not given) the “log2 ratio” value was -0.451. With `CC(NC(=O)CCl)c1csc(-c2ccccc2)n1.Cl` (stereo not given) the “log2 ratio” value was -1.31 (active). For `Cc1ccc(CC(NC(=O)CCl)c2ccccn2)cc1.Cl` (stereo not given), the “log2 ratio” value was 0.0988. `O=C(CCl)N[C@H]1CCS(=O)(=O)c2ccccc21` was tested, and the “log2 ratio” value was -1.08 (active). In the case of `O=C(CCl)NCC(=O)N1CCCC1`, the “log2 ratio” value is reported as -0.278. For `CC(C)n1nccc1NC(=O)CCl`, the “log2 ratio” value was -0.438. For `Cc1cc(CC(C)NC(=O)CCl)n[nH]1` (stereo not given), the “log2 ratio” value was -0.115.

These compounds were tested against T2, OTUD5 (UniProt Q96G74) in the same assay as above. Conditions: compound concentration: 200 uM; treatment time: 3 h.
T2 sequence (whole entry): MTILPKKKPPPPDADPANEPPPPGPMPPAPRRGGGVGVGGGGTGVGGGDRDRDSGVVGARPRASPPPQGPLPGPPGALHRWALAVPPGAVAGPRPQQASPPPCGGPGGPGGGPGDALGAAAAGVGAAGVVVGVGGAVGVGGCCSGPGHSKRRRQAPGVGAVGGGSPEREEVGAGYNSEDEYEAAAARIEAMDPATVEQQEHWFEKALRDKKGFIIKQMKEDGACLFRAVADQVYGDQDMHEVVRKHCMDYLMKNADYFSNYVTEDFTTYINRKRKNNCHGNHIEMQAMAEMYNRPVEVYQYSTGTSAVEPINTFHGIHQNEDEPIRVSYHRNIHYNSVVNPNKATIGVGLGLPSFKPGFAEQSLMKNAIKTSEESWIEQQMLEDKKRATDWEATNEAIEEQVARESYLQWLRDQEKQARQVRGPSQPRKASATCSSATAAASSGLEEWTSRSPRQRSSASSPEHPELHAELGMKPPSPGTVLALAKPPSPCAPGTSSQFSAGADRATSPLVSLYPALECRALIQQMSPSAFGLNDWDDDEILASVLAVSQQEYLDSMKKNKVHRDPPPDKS
Method in brief: as §1
With `COc1cc(Cl)c(C)cc1NC(=O)CCl` the “log2 ratio” value was -0.644. With `Cl.O=C(CCl)N1CCN(Cc2ccccc2)CC1` the “log2 ratio” value was -0.551. For `Cc1nc(CN2CCN(C(=O)CCl)CC2)cs1`, the “log2 ratio” value was -0.265. In the case of `O=C(CCl)Nc1cc(Cl)ccc1C(=O)O`, the “log2 ratio” value is reported as -0.156. With `CN(C(=O)CCl)c1nc2ccccc2s1` the “log2 ratio” value was -1.02 (active). `O=C(CCl)NCCc1cccc2ccccc12` was tested, and the “log2 ratio” value was 0.0474. With `CCCn1nccc1NC(=O)CCl` the “log2 ratio” value was -0.138. In the case of `CNC(=O)C1CCN(C(=O)CCl)CC1`, the “log2 ratio” value is reported as -0.381. For `O=C(CCl)N1CCOC(c2cccc(F)c2)C1` (stereo not given), the “log2 ratio” value was -0.491. For `Cc1c(C#N)c(NC(=O)CCl)n(Cc2ccco2)c1C`, the “log2 ratio” value was -0.61. In the case of `O=C(CCl)N1CCC(C(=O)N2CCCCCC2)CC1`, the “log2 ratio” value is reported as -0.328. For `CN1C(=O)c2ccc(NC(=O)CCl)cc2C1=O`, the “log2 ratio” value was -0.621. With `C[C@H]1CN(C(=O)CCl)CCN1C(=O)c1cnn(C)c1.Cl` the “log2 ratio” value was -0.326. In the case of `CC1(NC(=O)CCl)CCS(=O)(=O)C1` (stereo not given), the “log2 ratio” value is reported as -0.673. `O=C(CCl)NCc1ccc(Cl)cc1` was tested, and the “log2 ratio” value was -0.00631. In the case of `O=C(CCl)Nc1ccc(N2CCCC2=O)cc1`, the “log2 ratio” value is reported as -0.504. With `Cc1ncsc1CCNC(=O)CCl` the “log2 ratio” value was 0.163. With `Cc1cccc(C)c1NC(=O)CCl` the “log2 ratio” value was -0.42. `Cc1cccc(C(CNC(=O)CCl)N2CCOCC2)c1.Cl` (stereo not given) was tested, and the “log2 ratio” value was -0.241. For `Cc1cccc(NC(=O)CCl)c1C`, the “log2 ratio” value was -0.394. With `Cc1cc(C2CCCN2C(=O)CCl)nn1C.Cl` (stereo not given) the “log2 ratio” value was -0.157. With `O=C(CCl)N1CCCC2CCCCC21` (stereo not given) the “log2 ratio” value was -0.314. In the case of `Cc1cccc(N2CCC(NC(=O)CCl)C2=O)c1` (stereo not given), the “log2 ratio” value is reported as -0.338. In the case of `CC(O)CC1CCN(C(=O)CCl)CC1` (stereo not given), the “log2 ratio” value is reported as -0.195. In the case of `Cc1nc(CC2CCN(C(=O)CCl)CC2)no1`, the “log2 ratio” value is reported as -0.888. For `CC1Cc2ccccc2N1C(=O)CCl` (stereo not given), the “log2 ratio” value was -0.957. With `O=C(CCl)Nc1cccc(C(=O)N2CCSCC2)c1` the “log2 ratio” value was -0.638. `Cl.O=C(CCl)N1CCc2ncncc2C1` was tested, and the “log2 ratio” value was -0.373. With `NC(=O)C(Cc1ccccc1)NC(=O)CCl` (stereo not given) the “log2 ratio” value was -0.216. `CC(NC(=O)CCl)c1csc(-c2ccccc2)n1.Cl` (stereo not given) was tested, and the “log2 ratio” value was -0.527. With `Cc1ccc(CC(NC(=O)CCl)c2ccccn2)cc1.Cl` (stereo not given) the “log2 ratio” value was -0.157. `O=C(CCl)N[C@H]1CCS(=O)(=O)c2ccccc21` was tested, and the “log2 ratio” value was -0.117. With `O=C(CCl)NCC(=O)N1CCCC1` the “log2 ratio” value was -0.231. `CC(C)n1nccc1NC(=O)CCl` was tested, and the “log2 ratio” value was -0.522. `Cc1cc(CC(C)NC(=O)CCl)n[nH]1` (stereo not given) was tested, and the “log2 ratio” value was -0.0107.
